From PubChem BioAssay AID1053197 (The Scripps Research Institute Molecular Screening Center, 2014)
About 2,600 (0.7%) of roughly 370,000 compounds were called active.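 Rule for the calls: active = inhibition above a cutoff: mean of compounds within the control limits plus 3 SD of those (cut at about 17% in these data); inactive = the rest.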 The list comes from a sample in which actives are over-represented; it also holds similar structures and randomly drawn compounds.

Each compound was assayed against Sialate O-acetylesterase (Homo sapiens) (UniProt Q9HAT2) (assay: human SIAE inhibitors, primary screen, biochemical, fluorescence polarization, FP-Rh probe, 1536-well HTS (AID 1053197;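 note: 0% = plate median of compound wells and 100% = probe without SIAE protein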)). Details: SIAE FP-Rh probe binding, at 9.66 µM, stronger effect = higher value.
Sequence of Sialate O-acetylesterase (Homo sapiens) (Q9HAT2 whole entry, looked up): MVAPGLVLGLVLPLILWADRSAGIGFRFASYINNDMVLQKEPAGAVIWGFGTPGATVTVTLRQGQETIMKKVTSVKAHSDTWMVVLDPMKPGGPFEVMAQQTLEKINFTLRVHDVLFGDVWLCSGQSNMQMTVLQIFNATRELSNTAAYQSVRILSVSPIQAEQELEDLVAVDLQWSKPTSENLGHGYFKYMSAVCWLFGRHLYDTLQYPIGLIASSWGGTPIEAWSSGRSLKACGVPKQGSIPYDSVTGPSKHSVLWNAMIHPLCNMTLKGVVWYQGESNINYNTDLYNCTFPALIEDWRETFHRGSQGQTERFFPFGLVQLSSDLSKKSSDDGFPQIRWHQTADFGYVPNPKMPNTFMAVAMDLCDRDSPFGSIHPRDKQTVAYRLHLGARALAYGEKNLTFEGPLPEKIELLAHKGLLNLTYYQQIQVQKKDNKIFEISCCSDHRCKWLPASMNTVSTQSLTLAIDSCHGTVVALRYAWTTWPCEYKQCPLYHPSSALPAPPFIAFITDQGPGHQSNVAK

Row | Compound | inhibition
1 | O=C(CSc1nnc(-c2ccccc2)n1Cc1ccco1)Nc1ccccc1-c1ccccc1 | -6.96% (inactive)
2 | CCC(=O)N1CCC(C(N)=O)(N2CCCCC2)CC1 | -0.17% (inactive)
3 | CCCCCCN1CCS(=O)(=O)N(Cc2ccc(C(F)(F)F)cc2)C(C(=O)OC)C1 (stereo not drawn) | -2.85% (inactive)
4 | CCOC(=O)[C@]12CCCC3=C1N(CCC3)C(=O)[C@@H](CC(=O)N1CCSCC1)C2 | -3.23% (inactive)
5 | Cc1ccc(Cn2cc(CN3[C@@H](C)COc4cc(Br)ccc4S3(=O)=O)nn2)cc1 | -0.41% (inactive)
6 | COc1cc(C(=O)Nn2c(O)c(C3=c4ccccc4=NC3=O)sc2=S)ccc1O | 40.2% (active)
7 | O=C(NC(=O)c1ccccc1N1CCCCC1)Nc1ccc(Br)cc1 | 2.43% (inactive)
8 | COC[C@@H]1CCCN1c1ccc2c(c1)O[C@H](C)CCN(C1CC1)S2(=O)=O | -0.33% (inactive)
9 | CC(=O)N1CCCN(C2=Nc3ccccc3Sc3ccccc32)CC1 | 13.5% (inactive)
10 | Oc1ccc(/C=C/c2c(F)cccc2F)c2cccnc12 | 9.1% (inactive)
11 | C/C(=N\NC(N)=S)c1cccnc1 | 1.42% (inactive)
12 | COP(=O)(O)CNC(=O)OCc1ccccc1 | 0.82% (inactive)
13 | CCOC(=O)C1=C(C)N=C2c3ccccc3C(=O)C2C1c1ccc(Br)cc1 (stereo not drawn) | 18% (active)
14 | CCOC(=O)[C@]12CCCC3=C1N(CCC3)C(=O)[C@@H](CC(=O)NCC13CC4CC(CC(C4)C1)C3)C2 | -1.2% (inactive)
15 | COC(CNC(=O)[C@H](Cc1ccccc1)NC1(C(=O)NC2CCCCC2)CCCCC1)OC | 8.17% (inactive)
16 | CCOc1ccc(NC(=O)C/C(C)=N/NC(=O)Cc2cccs2)cc1 | 21.6% (active)
17 | N#Cc1ccc(OC[C@@H](O)CN2CCC(C(O)(c3ccccc3)c3ccccc3)CC2)c(F)c1 | -5.05% (inactive)
18 | CCCCn1c(N)c(N(CCC(C)C)C(=O)c2ccc([N+](=O)[O-])o2)c(=O)[nH]c1=O | 1.61% (inactive)
19 | Cc1ccc(OC(=O)c2c(C)nn(-c3ccccc3)c2C)cc1 | 5.09% (inactive)
20 | C[C@H]1[C@H](NC(=O)c2cccc(N(C)C)c2)CC[C@@]23CCCN2C(=O)CCC[C@@H]13 | 0.13% (inactive)
21 | COc1ccc(/C=N/Nc2ncnc3sc4c(c23)CCCC4)cc1O | -1.15% (inactive)
22 | O=C(N/N=C/c1sc(N2CCCCC2)nc1-c1cccs1)c1cccnc1 | 19.6% (active)
23 | FC(F)(F)c1cccc(Cn2ccc3ccc(-c4ccc5ccn(Cc6ccccc6)c5c4)cc32)c1 | -4.98% (inactive)
24 | Cc1cccc(Cn2c(N3CCN(c4ccccc4)CC3)nc3c2c(=O)n(C)c(=O)n3C)c1 | -1.65% (inactive)
25 | Cc1cc(NS(=O)(=O)c2ccc(NC(=O)CSc3nnc(-c4ccc(C(C)(C)C)cc4)n3Cc3ccco3)cc2)nc(C)n1 | -2.29% (inactive)
26 | N#CCC[C@H]1CC[C@]2(CCCN(Cc3ccc(Cl)cc3)C2)O1 | 1.15% (inactive)
27 | CC(=O)OC12CCCN(C1)/C(=C/c1ccncc1)C2 (stereo not drawn) | 0.93% (inactive)

Row | Compound | inhibition
28 | O=C(CSc1nc2ccccc2n1Cc1ccccc1)NNC(=S)Nc1ccccc1 | 2.33% (inactive)
29 | O=C(Nn1c(SCc2ccc([N+](=O)[O-])cc2)nc2ccccc2c1=O)c1ccc(F)cc1 | -45.6% (inactive)
30 | CCOC(=O)/C(N=Nc1cc(C(=O)O)cc(C(=O)O)c1)=C(\O)CCl | 21.9% (active)
31 | CCn1c(=O)n2n(c1=O)[C@@]1(C=C3CCCC[C@H]32)N=C(NC(=O)c2ccccc2)N(Cc2ccccc2)[C@H]1Cc1ccccc1 | 7.65% (inactive)
32 | O=C(NNc1c2ccccc2nc2ccccc12)c1cc2ccccc2cc1O | 49.5% (active)
33 | CC(c1ccc(N)cc1)c1cn(C)c2ccccc12 (stereo not drawn) | 10.7% (inactive)
34 | Cc1ccccc1NC(=O)Cn1nnc(-c2ccccc2F)n1 | -1.96% (inactive)
35 | Cc1ccc(-n2c(SCC(=O)Nc3cccc4ccccc34)nnc2-c2ccco2)cc1 | -4.95% (inactive)
36 | NC(=O)C1(N2CCCCC2)CCN(C(=O)c2ccc(C#Cc3ccccc3)o2)CC1 | -5.47% (inactive)
37 | COc1ccc(-c2nnc(SCC(=O)c3ccc4c(c3)OCCO4)o2)cc1 | -8.81% (inactive)
38 | S=C(NCCCc1cnc[nH]1)NCCCN(Cc1ccc(Cl)c(Cl)c1)c1ccc(Br)cn1 | 38.7% (active)
39 | COc1ccc(C(=O)CSc2nnc(-c3cnccn3)n2-c2ccc(C)cc2)cc1 | 4.14% (inactive)
40 | COc1ccc2c(C(C)c3ccc(N)cc3)cn(C)c2c1 (stereo not drawn) | 15.5% (inactive)
41 | COc1ccc(Cn2cc(CN3[C@@H](CC(C)C)COc4cc(Br)ccc4S3(=O)=O)nn2)cc1 | 0.93% (inactive)
42 | CCOC(=O)[C@]12CCCC=C1N(Cc1ccc(OC)cc1)C(=O)[C@@H]2CC(=O)NCc1cccs1 | 0.94% (inactive)
43 | C=CCN(Cc1ccc2c(c1)OCO2)C(C#CC1CC1)C(C)(C)C (stereo not drawn) | 4.36% (inactive)
44 | CCOc1cc(N2CCOCC2)c(OCC)cc1NC(=O)COc1cccc2cccnc12 | 25.5% (active)
45 | COC(=O)[C@]12C[C@H](CC(=O)NCc3cccs3)C(=O)N(CCc3ccc(OC)c(OC)c3)C1=C[C@H](C(C)C)O[C@@H]2C1CC1 | 9.66% (inactive)
46 | O=C1CC[C@@H](COc2ccc3[nH]cc(-c4ccccc4)c3c2-c2ccccc2)N1 | 3.06% (inactive)
47 | Oc1ccc(N=Cc2sc3ccccc3c2Cl)cc1 | 22.5% (active)
48 | Clc1ccc(-n2c(COc3ccccc3)nnc2SCc2nc3ccccc3[nH]2)cc1 | -2.83% (inactive)
49 | CCOC(=O)C1CSCCS(=O)(=O)N1Cc1ccc(Cl)cc1 (stereo not drawn) | -6.12% (inactive)
50 | Cc1ccccc1NC(=O)COC(=O)c1ccc(Sc2ncn[nH]2)c([N+](=O)[O-])c1 | 0.99% (inactive)
51 | O=C(Nc1ccccc1N1CCCC1)c1ccc(F)c(S(=O)(=O)N2CCOCC2)c1 | 20.5% (active)
52 | Cc1ccc(NC(=O)Cc2cccc(F)c2)c(S(=O)(=O)N2CCOCC2)c1 | -2.62% (inactive)
53 | CCCCNC(=O)C1CCCN(S(=O)(=O)c2ccc(S(=O)(=O)NCC(C)C)cc2)C1 (stereo not drawn) | -1.45% (inactive)
